Molecules are shown by their SMILES. About 83,000 compounds went through this panel and 20% of them were active in at least one assay; those are over-represented in the sample as a whole.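 48-hour exposure, single concentration, 96-well plates; percent growth endpoint where 0 means no net growth. Active: below 10.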 Values without a mark were called inactive. Activity calls are given as the source filed them.

This test has as its system HL-60(TB) leukemia. The test is described as follows: NCI-60 one-dose screen, 48 h (100 = growth as untreated, 0 = no growth, -100 = all killed). Conditions: 10 µM unless noted.
`C=COC(=O)C(C)(C)C`: the growth was 98.9%.
For the compound `CCOC(=O)/C(C#N)=C(/C)C1CC1`, the growth is 110%.
Regarding `CCNS(=O)(=O)c1ccc(C)cc1`, the growth was 72%.
`COc1ccc(C[n+]2c3ccccc3n3c4ccc(N)cc4ccc32)c(OC)c1OC`: the growth was -6.46% (active).
With `COc1ccc(-c2cc3c(OC)c(OC)c(OC)cc3oc2=O)cc1`, the growth is 36.5%.
As to `O=C(NC[C@H](O)CO)c1ccncc1Nc1ccc(I)cc1F`, the growth was 24.2%.
Take `C=C(c1ccc(N(C)C)cc1)c1ccc(N(C)C)cc1`: the growth is -6.12% (active).
As to `OCCn1cc(-c2nc(-c3c[nH]c4ncccc34)cs2)c2ccccc21`, the growth was 79.1%.
As to `O=C(NCCN1CCCCC1)n1cc(-c2ccncc2)c(-c2ccc(Cl)c(O)c2)n1`, the growth is 71.1%.
With `CN1CCN(Cc2ccc(NC(=O)c3cccc(C#Cc4cnc(N)c5ncccc45)c3F)cc2C(F)(F)F)CC1`, the growth was 12%.
For the compound `CCCCCC(CCCCC)C(=O)O`, the growth was 90.4%.
Consider `O=C1c2ccccc2C(=O)c2c(N=Nc3[nH]c(=S)[nH]c3O)cccc21`, for which the growth is -32.1% (active).
Consider `CC(C)(c1ccccc1)c1cc(O)c(C(C)(C)c2ccccc2)cc1O`, for which the growth is -6.95% (active).
For the compound `CCOC(=O)c1c(C(F)(F)F)n([O-])c2ccc(Cl)cc2[n+]1=O`, the growth is -65.2% (active).
In the case of `Cc1cc(O)ccc1O`, the growth was -14.1% (active).
With `Nc1nc(SN=Nc2ccc(S(N)(=O)=O)cc2)c2[nH]cnc2n1`, the growth was -16% (active).
Next, `O=C(N/N=C/c1c(Cl)cccc1Cl)c1ccc(C(F)(F)F)nc1Nc1cccc(C(F)(F)F)c1`: -44.5% (active); `OCCN1CCN(c2cc(-c3cccc(OC(F)(F)F)c3)nc3ccc(N4CCCC4)cc23)CC1`: 62.8%; `Cc1cnc(C(=O)Nc2nc3ccc(S(=O)(=O)Nc4ccc(C5(C(F)(F)F)CC5)cc4)cc3[nH]2)cn1`: -25.1% (active).
As for `CCCCCCCCn1ccc2cc(NC(=O)Cn3cc(CN4CCCCCC4)nn3)ccc21`, the growth is -43.1% (active).
As for `COc1ccc2c(OCc3nnc4ccc(-c5ccccc5)nn34)ccnc2c1`, the growth is 106% [2.5 µM].
`COc1ccc2nc(NNC(=O)c3cnccn3)c3cccn3c2c1`: the growth is -27.1% (active).
In the case of `O=C1/C(=C/c2ccccc2Br)COc2ccc(O)cc21`, the growth was 17.1%.
Turning to `Cn1ccc2c3c(ccc21)CC3=O`, the growth is 113%.
`O=C(O)c1ccccc1C(F)(F)F`: the growth is 100%.
As to `CC1=CC(=NN=c2cc(C)n([O-])c(C)c2)C=C(C)[N+]1=O`, the growth is 37.6%.
Regarding `O=C(Nc1ccc(CN2CCOCC2)cc1)c1[nH]ncc1Nc1ncnc2sccc12`, the growth is -22% (active).
On to `N#Cc1c(-c2ccccc2)cc(-c2ccccc2)n(CC(=O)O)c1=O`, for which the growth was 23.6%.
In the case of `CC(=O)c1sc(-c2ccccc2)cc1N`, the growth was 83.6%.
Take `COc1ccc2c(c1)[nH]c(=O)c1c3cc(OC)ccc3cn21`: the growth is -8.1% (active).
Regarding `CC(=O)c1c(/C=C/c2ccc(C)cc2)c2ccccc2[nH]c1=O`, the growth was 99.3%.
Regarding `CC(C)=NNC(N)=S`, the growth is 84.7%.
As to `Cc1ccc2c(c1)O/C(=C\c1cccc(OCC(=O)c3ccccc3)c1)C2=O`, the growth is 12.1%.
Take `O=S(=O)(Cc1ccccc1)c1nc2ccccc2s1`: the growth is 16.9%.
Next, `C=C(C)[C@@H]1CC[C@]2(C(=O)OC)CC[C@]3(C)[C@H](CC[C@@H]4[C@@]5(C)CC/C(=N\OCCC(=NCCC#N)NOCCC#N)C(C)(C)[C@@H]5CC[C@]43C)[C@@H]12`: 0.897% [100 µM] (active); `NC1(C(=O)O)CSSC1`: 4.59% (active).
Consider `O=C(CCCCCCCCC(=O)Nc1cccc(C2=NCCN2)c1)Nc1cccc(C2=NCCN2)c1`, for which the growth is 81.9%.
With `C=C1C(=O)O[C@H]2[C@H]1CC/C(C(=O)NCCCCCNC(=O)/C1=C/CC[C@@]3(C)O[C@H]3[C@H]3OC(=O)C(=C)[C@@H]3CC1)=C\CC[C@@]1(C)O[C@@H]21`, the growth is 89.4%.
With `O=S(=O)(NCCCNc1nccc(-c2c(-c3cccc(F)c3)nc3sccn23)n1)c1cccc(F)c1`, the growth was 40.5%.
Regarding `CSc1nc2c(c(=O)n1C)C(c1ccccc1)C1=C(N2)/C(=C/c2ccccc2)CCC1` (stereo not given), the growth was 12.8%.

Values taken from PubChem BioAssay (NCI).
